In PubChem BioAssay (NCI):
The panel holds about 79,000 compounds, 15% with a hit somewhere; the sample as a whole holds those more often. Active and inactive are the calls of the source. No stated cut-off is given here; in the data, active means growth inhibition above about 70%; inactive means the rest.

Experiments:
[1] = NCI Yeast Anticancer Drug Screen. Data for the rad50 strain (AID 155);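 further: 0% = growth of vehicle-only cultures of the same strain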; details: S. cerevisiae rad50 strain growth inhibition; at 50.0 µM; hits give high values
Method in brief: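 Inhibition values express reduced yeast growth in compound-treated cultures relative to vehicle-treated controls.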

[2] = NCI Yeast Anticancer Drug Screen. Data for the mec2-1 strain (AID 157); details: S. cerevisiae mec2-1 strain, at 50.0 µM, hits give high values
Method in brief: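 Growth inhibition is read against vehicle-treated controls after compound exposure of the mec2-1 yeast strain, which is defective in DNA damage repair or cell cycle control.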

[3] = NCI Yeast Anticancer Drug Screen. Data for the sgs1 mgt1 strain (AID 161);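 further: 0% = growth of cultures given vehicle only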; details: S. cerevisiae sgs1 mgt1 strain, at 50.0 µM, hits give high values
Method in brief: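 Percent growth inhibition was derived by comparing compound-exposed mutant yeast with vehicle-exposed cultures. The strain carries alterations in DNA damage repair.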

[4] = NCI Yeast Anticancer Drug Screen. Data for the cln2 rad14 strain (AID 165);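 further: 0% = growth equal to vehicle treated cultures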; details: S. cerevisiae cln2 rad14 strain, at 50.0 µM, hits give high values
Method in brief: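 Growth inhibition, relative to vehicle-treated controls, is the read-out. The test organism is a yeast strain with defined genetic alterations, cln2 rad14.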

[5] = NCI Yeast Anticancer Drug Screen. Data for the bub3 strain (AID 167); details: S. cerevisiae bub3 mutant strain, at 50.0 µM, hits give high values
Method in brief: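 Steps: expose the mutant yeast strain to compound; grow alongside vehicle-treated cultures; measure growth; express inhibition against the vehicle cultures.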

[6] = NCI Yeast Anticancer Drug Screen. Data for the mlh1 rad18 strain (AID 175); details: S. cerevisiae mlh1 rad18 strain growth inhibition; at 50.0 µM; hits give high values
Method in brief: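 Cells of a genetically altered yeast strain, deficient in DNA damage repair, were treated with compound. Their growth was then compared with that of vehicle-treated cultures to give inhibition.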

Measured: growth inhibition

O=C(/C=C\c1ccc(O)cc1)c1ccccc1
inactive: [1] 15.9% | [2] -14.3% | [3] 45.9% | [4] 8.6% | [5] 29.6% | [6] 14.1%

CO[C@H]1C[C@@H]2CC[C@@H](C)[C@@](O)(O2)C(=O)C(=O)N2CCCC[C@H]2C(=O)O[C@H]([C@H](C)C[C@@H]2CC[C@@H](O)[C@H](OC)C2)CC(=O)[C@H](C)C=C(C)[C@@H](O)[C@@H](OC)C(=O)[C@H](C)C[C@H](C)/C=C/C=C/C=C1C
active: [1] 88.8% | [2] 91.2% | [3] 89.8% | [4] 85.2% | [5] 89.1% | [6] 89.4%

Nc1nc2c(c(-c3nc(N)nc4c3CCc3ccccc3-4)n1)CCc1ccccc1-2
inactive: [1] -0.5% | [2] -12.6% | [3] -25.1% | [4] 3.05% | [5] -20.5% | [6] 2.9%

Cc1cc2nc(CC(=O)c3cccc([N+](=O)[O-])c3)c(=O)[nH]c2cc1C
inactive: [1] 22.2% | [2] 10.9% | [3] 7.1% | [4] 20.5% | [5] -6.15% | [6] 39.5%

CN(C)C(C)(C)CC(C)(C)C
inactive: [1] 35.7% | [2] 4% | [3] 15.7% | [4] 4.85% | [5] 17.3% | [6] 26.6%

NC(=O)NC(=O)c1ccc(Cl)cc1
inactive: [1] 14.8% | [2] -7.05% | [3] 19.2% | [4] 29.1% | [5] -1.05% | [6] 11.3%

O=S(=O)(O)c1ccc(O)c2ccccc12
inactive: [1] -12.6% | [2] 19.4% | [3] 0% | [4] -30.1% | [5] 11.7% | [6] 56.2%

OCC1OC(OC2C(O)C(CO)OC2(CO)OC2OC(CO)C(O)C(O)C2O)C(O)C(O)C1O (stereo not drawn)
inactive: [1] -18.1% | [2] -7.95% | [3] -31.8% | [4] -3.15% | [5] -14.2% | [6] -14.7%

O=C(CCNNC(=O)c1ccncc1)NCc1ccccc1
inactive: [1] 8.25% | [2] 11.6% | [3] 11.9% | [4] -46% | [5] -9.8% | [6] 7.3%

CCCCC1(CC)COC(CCC)OC1 (stereo not drawn)
inactive: [1] 26.4% | [2] 2.15% | [3] 12.7% | [4] -22.6% | [5] -12.2% | [6] 11.5%

O=C(NN=C1CCCCC1)C(=O)NN=C1CCCCC1
inactive: [1] 34.1% | [2] 13.6% | [3] 13.5% | [4] -20.7% | [5] 10% | [6] 28.6%

O=C(NCCNC(=O)c1ccc(Cl)cc1Cl)c1ccc(Cl)cc1Cl
inactive: [1] -9.25% | [2] -10.8% | [3] -4% | [4] -42.2% | [5] -1.25% | [6] -20.2%

CCC/C=C(\C)C(C)(C#N)C(=O)OCC (stereo not drawn)
inactive: [1] 3.1% | [2] -8.45% | [3] 10.8% | [4] -1.35% | [5] -17.7% | [6] -29.9%

CC1=C(/C=C/C(C)=C/C=C/C(C)=C/CO)C(C)(C)CCC1
inactive: [1] 14.8% | [2] 4.45% | [3] -3.15% | [4] 10.7% | [5] -42.2% | [6] 6.55%

FC(F)(F)c1ccc2c(c1)N(CCCN1CCN(C3CC3)CC1)c1ccccc1S2
active: [1] 99.3% | [2] 99.3% | [3] 99.7% | [4] 99% | [5] 99% | [6] 99.5%

CC(=O)c1ccc(C(C)(C)C)cc1
inactive: [1] -2.35% | [2] -5.2% | [3] -12.9% | [4] 12.1% | [5] 2.5% | [6] 15%

S=C1CCCCCN1
inactive: [1] 47.6% | [2] 17.8% | [3] 42.6% | [4] 9.95% | [5] 30.4% | [6] 30.8%

C#C[C@H]1CCCCCC1O (stereo partly drawn)
inactive: [1] 13.1% | [2] 2% | [3] -1.35% | [4] 14.4% | [5] -6.75% | [6] 21.9%

Cc1cc(=O)cc(C)n1-c1ccccc1
inactive: [1] 11.9% | [2] -5.75% | [3] -15.4% | [4] 0.25% | [5] 12.1% | [6] 19.2%

COC(=O)c1cccc(Br)c1
inactive: [1] -4.4% | [2] 1.5% | [3] -4.75% | [4] -29.5% | [5] 0.15% | [6] 13.4%

N#Cc1c(N)sc(=S)c2c1CCCC2
inactive: [1] 9.65% | [2] 9.85% | [3] 29.4% | [4] 1.8% | [5] -2.05% | [6] 11.4%

CCCCN(CCCC)CCCO
inactive: [1] -14.4% | [2] -24.5% | [3] -11.3% | [4] -27.7% | [5] -2.7% | [6] -21.1%

O=C(O)CCCC(=O)O
inactive: [1] -36.5% | [2] -0.7% | [3] -22.6% | [4] -21.4% | [5] -51.6% | [6] 4.5%

Oc1ccc(Cc2ccccc2)c2cccnc12
inactive: [1] -27.7% | [2] -8.6% | [3] -12.7% | [4] -19.4% | [5] -17.1% | [6] 34.6%

CC(=O)C1CCCCC1
inactive: [1] 26.7% | [2] 11.2% | [3] 4.5% | [4] 11.7% | [5] 1.2% | [6] 16.8%

CC(O)COc1ccc(-c2ccccc2)cc1 (stereo not drawn)
inactive: [1] 5.5% | [2] -2.9% | [3] 33% | [4] 15.9% | [5] 28.1% | [6] 19.9%

CCN(CC)CCCC(C)Nc1ccnc(/C=C/c2ccc(Cl)cc2)c1 (stereo not drawn)
inactive: [1] 2.75% | [2] -1.2% | [3] -16.1% | [4] -2.55% | [5] -39.5% | [6] -19%

Cc1ccc(C(O)C2CC2)cc1 (stereo not drawn)
inactive: [1] -24.2% | [2] -38.6% | [3] -23.1% | [4] 11.4% | [5] -21.6% | [6] -0.65%

CC1CC(O)C2C3(C)CCCC2(COC3=O)C12CCC1(CCOC1=O)O2 (stereo not drawn)
inactive: [1] 4.4% | [2] 8.35% | [3] 18.3% | [4] 25.9% | [5] 8.35% | [6] 13.6%

C=C1CC/C=C(\C)C(=O)C[C@@H]2[C@@H]1CC2(C)C
inactive: [1] 5.85% | [2] 11.8% | [3] 20.2% | [4] 18.6% | [5] 15.3% | [6] -43.1%

O=c1c2ccccc2c(Br)c(Br)c2ccccc12
inactive: [1] 11.4% | [2] -12.4% | [3] 15.6% | [4] 3.3% | [5] 9.15% | [6] 27.4%

CCCC(=O)Nc1ccc2c(c1)CN1C(=O)c3ccccc3C1=N2
inactive: [1] -11.7% | [2] 1.8% | [3] 7.75% | [4] 5.15% | [5] -1.65% | [6] -7.15%

CC(=O)Nc1cccc(Cl)c1C
inactive: [1] 17.6% | [2] 11.7% | [3] 1.35% | [4] 4.9% | [5] 8.85% | [6] -0.35%

CC1(O)OC(COc2ccc(Cl)cc2)COC1O (stereo not drawn)
inactive: [1] 0.55% | [2] -8.65% | [3] 4.7% | [4] 8.55% | [5] -9.7% | [6] 18.9%

C#CC(C(C)C)N(CCO)CCCC (stereo not drawn)
inactive: [1] 11.2% | [2] 4.55% | [3] 8.3% | [4] 7.35% | [5] 26.7% | [6] 16%

CN(C)c1ccc(C(c2ccc(O)cc2)c2ccc(N(C)C)cc2)cc1
inactive: [1] -10.4% | [2] -37.1% | [3] -17.9% | [4] -38.6% | [5] -3% | [6] -6.5%

Cc1ccc(C(=O)N/N=C/c2ccc3c(c2)OCO3)cc1
inactive: [1] 18.1% | [2] 8.35% | [3] 4.15% | [4] 10.8% | [5] 6.2% | [6] 6.75%

O=[N+]([O-])c1ccc(-c2ncc(-c3ccc(Br)cc3)o2)cc1
inactive: [1] -0.1% | [2] -3.3% | [3] 21.9% | [4] 11.6% | [5] 17.2% | [6] 3.45%

CC1(C(N)=O)CCC(C(=O)O)C1(C)C (stereo not drawn)
inactive: [1] 10.3% | [2] -3.45% | [3] 14.4% | [4] -29.9% | [5] -3.45% | [6] 8.15%

C[C@]12CC[C@@H]3c4ccc(OCC(=O)O)cc4CC[C@H]3[C@@H]1CCC2=O
inactive: [1] 16% | [2] 0.35% | [3] -18.7% | [4] -8% | [5] 5.6% | [6] 2.05%

CC(C)=C(NC(=O)c1ccccc1)C(=O)O
inactive: [1] 14.1% | [2] 0.35% | [3] -5.25% | [4] 22% | [5] -2.7% | [6] 12.9%

S=C1NCc2cncnc2N1
inactive: [1] -13.7% | [2] -2.05% | [3] -6.9% | [4] -8.7% | [5] 3.85% | [6] 18.8%

Cc1cc(C(O)(c2ccc(Nc3ccccc3)cc2)c2ccc(Nc3ccc(S(=O)(=O)O)cc3)cc2)ccc1N (stereo not drawn)
inactive: [1] -44.5% | [2] -46% | [3] -9.6% | [4] -16.1% | [5] -36.6% | [6] -34.6%
